In PubChem BioAssay one finds inhibition data, which are given here for 39 molecules.

Structures are written as SMILES. Calls of active or inactive are those of the source.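 Rule for the calls: active = at least 20% inhibition of 6-phosphogluconate dehydrogenase activity; inactive = the rest.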

Sequence of 6-phosphogluconate dehydrogenase, decarboxylating (Homo sapiens) (P52209 whole entry, looked up): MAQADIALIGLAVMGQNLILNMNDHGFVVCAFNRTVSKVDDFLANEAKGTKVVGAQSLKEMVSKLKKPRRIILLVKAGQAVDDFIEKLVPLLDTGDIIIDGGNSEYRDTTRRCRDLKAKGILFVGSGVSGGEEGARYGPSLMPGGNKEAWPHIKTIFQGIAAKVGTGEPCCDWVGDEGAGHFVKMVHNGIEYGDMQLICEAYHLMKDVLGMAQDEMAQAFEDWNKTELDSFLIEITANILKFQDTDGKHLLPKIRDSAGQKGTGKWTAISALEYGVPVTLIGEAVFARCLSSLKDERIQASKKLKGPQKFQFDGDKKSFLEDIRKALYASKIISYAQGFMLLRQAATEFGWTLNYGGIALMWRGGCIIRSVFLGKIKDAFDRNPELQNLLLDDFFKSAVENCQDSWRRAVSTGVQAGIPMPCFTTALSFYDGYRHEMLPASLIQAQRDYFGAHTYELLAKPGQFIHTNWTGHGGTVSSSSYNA

The assay has as its target 6-phosphogluconate dehydrogenase, decarboxylating (Homo sapiens) (UniProt P52209). As to the kind of experiment: inhibition of human phosphogluconate dehydrogenase – biochemical, recombinant enzyme, NADPH absorbance, primary screen (AID 1159550). The note with it: recombinant 6PGD, NADPH absorbance 341 nm; at 10 µM; hits give high values.
For `C[C@H](CCC(=O)O)[C@H]1CC[C@H]2[C@@H]3[C@H](O)C[C@@H]4C[C@H](O)CC[C@]4(C)[C@H]3C[C@H](O)[C@]12C`, the inhibition is -7.09% (inactive).
As to `C=C(C)CCCC(C)CCOC(C)=O` (centres undefined), the inhibition was 8.09% (inactive).
In the case of `C[C@H]1[C@H](C)CC[C@]2(C(=O)O)CC[C@]3(C)C(=CC[C@@H]4[C@@]5(C)C[C@@H](O)[C@H](O)[C@@](C)(CO)[C@@H]5[C@H](O)C[C@]43C)[C@H]12`, the inhibition is 2.44% (inactive).
With `COc1ccc(C2CC(=O)c3ccc(OC)cc3O2)cc1` (centres undefined), the inhibition is 21.7% (active).
Take `COc1cc(OC)c2c(=O)c(-c3ccccc3)coc2c1`: the inhibition is 10.4% (inactive).
In the case of `COc1ccc(-c2coc3cc(OC)cc(OC)c3c2=O)cc1` it was 4.5% (inactive); in that of `CC1(C)CC[C@]2(C(=O)O)CC[C@]3(C)C(=CC[C@@H]4[C@@]5(C)CC[C@H](O)[C@@](C)(CO)[C@@H]5CC[C@]43C)[C@@H]2C1`, -1.09% (inactive).
In the case of `CC1(C)C[C@@H]2C(=O)CC[C@H]3O[C@]3(C)CC[C@H]21` it was 14.4% (inactive); in that of `COc1cccc2c1CCC1=CC(=O)CC[C@@]12C`, -1.6% (inactive).
As to `CC1(C)C(=O)C=C[C@@]2(C)C1C=C[C@]1(C)C2CC[C@@]2(C)[C@H](c3ccoc3)OC(=O)C3OC321` (some centres undefined), the inhibition was -14.8% (inactive).
In the case of `O=c1oc2ccccc2cc1O` it was 15.9% (inactive); in that of `COC1=C(O)c2cc3oc(C(C)=O)c(O)c3c(O)c2C(=O)C1=O`, 1.87% (inactive).
In the case of `COc1ccc(C(C)=O)c(OC)c1` it was -3.95% (inactive).
`CC(=O)O[C@H]1CC[C@@]2(C)[C@H](CC[C@@H]3[C@@H]2CC[C@]2(C)[C@@H]4[C@H](C[C@@H]32)O[C@]2(CC[C@@H](C)CO2)[C@H]4C)C1`: the inhibition is 13.5% (inactive).
For `CC1(C)[C@@H](O)CC[C@]2(C)[C@H]3C(=O)C=C4[C@H]5C[C@@](C)(C(=O)O)CC[C@]5(C)CC[C@@]4(C)[C@]3(C)CC[C@@H]12`, the inhibition was -38.1% (inactive).
`COc1cc(OC)c2c(=O)c(OC)c(-c3ccc(OC)c(OC)c3)oc2c1`: the inhibition is 1.73% (inactive).
Regarding `CC1(C)C2CC(=O)O[C@@]3(C)C4=CC(=O)O[C@@H](c5ccoc5)[C@]4(C)CCC3[C@@]2(C)C=C[C@H]1O` (some centres undefined), the inhibition was 9.39% (inactive).
In the case of `C/C1=C\CCC(=O)C2CC(C)(C)C2CC1` (centres undefined) it was -1.45% (inactive); in that of `COC(=O)CC1C(C)(C)C(OC(C)=O)[C@@H]2[C@@H](OC(C)=O)[C@]34O[C@@]2(O)[C@]1(C)C3CC[C@]1(C)C4=CC(=O)O[C@H]1c1ccoc1` (some centres undefined), -1.28% (inactive).
`O=C(NCO)c1cccnc1`: the inhibition was -8.21% (inactive).
Consider `COC(=O)C1=CO[C@@H](O[C@@H]2O[C@H](CO)[C@@H](O)[C@H](O)[C@H]2O)[C@@H]2[C@@H](C)[C@@H](O)C[C@H]12`, for which the inhibition was 6.61% (inactive).
For `C[C@@H]1CC[C@@]2(OC1)O[C@H]1C[C@H]3[C@@H]4CC[C@H]5C[C@@H](O)CC[C@]5(C)[C@H]4CC[C@]3(C)[C@H]1[C@@H]2C`, the inhibition was -2.45% (inactive).
For `C=C1C2CCC3(C)C(c4ccoc4)OC(=O)CC13OC1CC(OC(C)=O)C(C)(C)C(CC(=O)OC)C12C` (centres undefined), the inhibition was 5.49% (inactive).
In the case of `CC(C)=CCc1c2c(c(O)c3c(=O)c(O)c(-c4ccccc4)oc13)C=CC(C)(C)O2` it was -4.34% (inactive).
Regarding `COC(=O)c1c(OC)cc2c(c1C)Oc1c(Cl)c(OC(C)=O)c(Cl)c(C)c1C(=O)O2`, the inhibition is -6.07% (inactive).
In the case of `C/C(=C\CO)CCC[C@H](C)CCC[C@H](C)CCCC(C)C` it was 5.74% (inactive); in that of `C[N+]1(C)C[C@H](O)C[C@H]1C(=O)[O-]`, 0.213% (inactive).
`COC(=O)[C@@H]1OC(=O)[C@H]2O[C@@]23[C@@]1(C)CCC1[C@@]2(C)CCC(=O)C(C)(C)C2C[C@@H](OC(C)=O)[C@]13C` (some centres undefined): the inhibition was 7.3% (inactive).
Take `CC(=O)/C=C\[C@@H]1[C@@]2(C)CCCC(C)(C)C2CC[C@@]1(C)O` (some centres undefined): the inhibition is 14.1% (inactive).
In the case of `CCCCCC/C=C\CCCCCCCc1cccc(O)c1C(=O)O` it was 0.888% (inactive); in that of `COC(=O)CC[C@@H](C)[C@H]1CC[C@H]2[C@@H]3[C@H](O)C[C@@H]4C[C@H](O)CC[C@]4(C)[C@H]3C[C@H](O)[C@]12C`, -4.15% (inactive); in that of `COc1cc(/C=C/CO)ccc1O`, 17.3% (inactive).
As to `CC(=O)O[C@@H]1C[C@H]2C(C)(C)[C@@H](O)CC[C@]2(C)[C@H]2CC[C@@]3(C)[C@H](c4ccoc4)OC(=O)[C@H]4O[C@]43[C@@]21C`, the inhibition is -6.19% (inactive).
With `CC1C2[C@]3(CC[C@H]1C)CCC1(C)[C@@]2(C=CC2[C@@]4(C)CCC(=O)C(C)(C)C4CC[C@]21C)OC3=O` (some centres undefined), the inhibition was 17.9% (inactive).
As to `CC(=O)OC1CCC2(O)CC1(C)CCC1C2CC1(C)C` (centres undefined), the inhibition is 15.6% (inactive).
In the case of `COc1ccc(-c2cc(=O)c3ccccc3o2)cc1`, the inhibition was -3.26% (inactive).
In the case of `CCC(=O)OC1[C@@H]2CC3=C4CC(=O)O[C@@H](c5ccoc5)[C@]4(C)CCC3[C@@](C)(C2=O)[C@@H](CC(=O)OC)C1(C)C` (some centres undefined) it was -1.17% (inactive); in that of `COC(=O)C[C@H]1C2(C)CC34OC5(C)O[C@@]6([C@H](OC)C(OC(=O)C(C)C)[C@]7(C)C(/C(=C(/OC)C(C)C)C(=O)O[C@H]7c7ccoc7)[C@@]6(O5)[C@H](OC)[C@@]3(OC)C2OC(C)=O)[C@]14C` (some centres undefined), -3.86% (inactive); in that of `COC(=O)[C@@H]1OC(=O)C2OC23[C@@]1(C)CCC1[C@]2(C)C(C[C@H](O)[C@]13C)C(C)(C)[C@H](OC(C)=O)C[C@@H]2OC(C)=O` (some centres undefined), -8.14% (inactive).

As a reminder, the inhibition is the relative decrease from the control value, in per cent.
